The campaign covered roughly 69,000 compounds. About 8,600 (12%) showed an effect of 50% or more. The full list was thinned out, with strong results kept by preference.
test system: Plasmodium berghei; experiment: Screen against P. berghei liver stage (PbLuc), transformed with Luciferase, at 10uM; type: functional, HepG2; settings: tested at 10 uM

Compound	INHIBITION
CC(C)NC(=O)c1cc(-c2ccc(S(C)(=O)=O)cc2)c2cnn(C)c2n1	94.6%
Cn1cc(C(=O)Nc2ccc(CC(=O)NC3CC3)cc2)nn1	11.3%
COc1cc2c(cc1CN1CCn3c(CO)nnc3C1)CCC2	3.91%
COc1ccc(C[C@H]2CN(C(=O)c3cscn3)CC[C@@H]2OC)cc1	22.3%
CC(C)(C)c1cnc(CN2CCCCC2Cn2cccn2)o1 (stereo unspecified)	14.4%
Cn1cc(Cl)c(C(=O)N2CCc3nc4sccc4c(=O)n3CC2)n1	-9.32%
CN(C)C1CCN(C(=O)c2n[nH]c3c2CCN(CC2CCC2)C3)CC1	-39%
CCN(CC)CCNC(=O)c1cc(OC)c2ccoc2c1	31.1%
COc1c(CNC2(c3noc(C)n3)CCC2)c(C)nn1C	-81.2%
Cc1c(COC(C)C)cccc1NC(=O)N1CCCC(CO)C1 (stereo unspecified)	49.1%
CN(C)S(=O)(=O)N1CCN(C(=O)OC(C)(C)C)CC12CCCCC2	27.5%
COc1cc(CN(C)C(=O)Cc2c(C)nn(C)c2C)ccc1OC(F)F	93.4%
Cc1ccc2oc([C@H]3CCN(Cc4ccccc4)C3)nc2c1	22.3%
COc1cccc(CN2CC3(CCNCC3)CCC2=O)c1OC	24.2%
CN(C)CCN1CC(C(=O)NCc2cn3cccnc3n2)CC1=O (stereo unspecified)	23.9%
N#Cc1cnc(NCCCN2C(=O)COc3ccccc32)c(Cl)c1	-66.9%
Cc1cccnc1CC(C)Nc1nc(N)nc2c1CCNC2 (stereo unspecified)	65.7%
COc1ccc(C)cc1CN1CCCC1c1noc(C2CC2)n1 (stereo unspecified)	80.3%
CCn1cc(CN2CCCN(C(=O)c3ccc(C#N)cc3)CC2)cn1	25.6%
CN(Cc1cccnc1)C1CCCN(Cc2noc(C3CC3)n2)C1 (stereo unspecified)	57.45%
O=C(C1CC1)N1CCC(C(=O)N2CCC(c3ccc(F)cc3)C2)CC1 (stereo unspecified)	61.9%
Cc1c[nH]c(CN(C)C(=O)[C@@]23CNC[C@@H]2CN(c2ncccn2)C3)n1	30%

Compound	INHIBITION
Cc1cccc(-n2cc3[nH]c(=O)[nH]n3c2=O)c1	36.3%
COc1ncccc1CN1CCC2(CC1)CN(c1ccccn1)CCO2	41.8%
O=C(O)C1(n2ccc(-c3ccco3)n2)CCN(Cc2cccs2)CC1	43.4%
CCCS(=O)(=O)N1CCC2(CC1)CN(C(=O)N(C)C)c1ccccc12	10.7%
CC(=O)N1CCN(C(=O)CCCc2nnc(-c3ccccc3)o2)CC1	28.8%
CCc1c(C)nc2cc(C3CCN(Cc4ccccc4F)C3)nn2c1O (stereo unspecified)	85.9%
Cc1c(C)n(Cc2ccccn2)c2nc3c(c(N)c12)CCCCC3	55.3%
CCC(=O)N1CCC2(CC1)C(c1cccnc1)CC(=O)N2CCOC (stereo unspecified)	59.3%
CCC(=O)N1CCC(Cc2ccccc2-c2ccccc2)(C(N)=O)C1 (stereo unspecified)	36.4%
Cn1nccc1NC(=O)Cn1ccc(-c2ccc3c(c2)OCO3)n1	43.4%
Cc1nc(CN2CCCN(CCCc3ccccc3)CC2)no1	-34.8%
O=C(Nc1ccccc1)N1C2CCC(O)(CC2)C1CO (stereo unspecified)	44.9%
CNC(=O)C1(CCCc2cnccn2)CCN1Cc1ccc(C)cc1 (stereo unspecified)	24.585%
CCc1ccc(C(=O)N2CCC(Nc3ccc(C)nn3)CC2)o1	33.8%
Cc1cncnc1C1CCN(CC(N)=O)CC1	-16.9%
Cc1nc[nH]c1CN1CCN(C2CCOCC2)CC(C(N)=O)C1 (stereo unspecified)	7.52%
O=C(O)CN(C(=O)c1ccccc1)[C@H]1C[C@H]2CCOC[C@H]2C1	-6.53%
CN1C(=O)C2(CCN(S(=O)(=O)C3CC3)CC2)c2ccccc21	-3.51%
Cc1cccc(-c2ccc(C(=O)NCC3CCCOC3)c(=O)[nH]2)c1 (stereo unspecified)	-24.2%
O=C(C1CCOCC1)N1CCC(OCc2cccnc2)CC1	85.2%
Cc1nccn1-c1ccc(CNC(=O)c2ccc[nH]2)cn1	10.5%
c1ccc(-c2nc(CN3CCCC(Cn4cncn4)C3)cs2)cc1 (stereo unspecified)	-7.35%

Compound	INHIBITION
O=C(C1CCS(=O)(=O)CC1)N1CCC(Cc2ccc(F)cc2)CC1	57.3%
O=C1O[C@@H]2CN(c3ccc(Cl)cn3)C[C@@H]2N1CCc1ccc(F)cc1	-2.04%
Cc1sc(CN)nc1-c1ccc(Cl)cc1	5.11%
CC(C)N1CCC(Cc2cc(-c3ccccc3C(=O)O)ncn2)CC1	18.8%
CNC(=O)NC(=O)CCN1CCN(c2ccc(C(=O)OC)cc2)CC1C (stereo unspecified)	23.7%
CCc1ncncc1C(=O)N1CCN(Cc2ccsc2)CC1	31.9%
Cn1nnc2c1C(COCC1CC1)CN(Cc1ccoc1)C2 (stereo unspecified)	42.3%
COCCN1CCC2(CC1)CC1(CCN(S(C)(=O)=O)CC1)N(C)C2=O	40.8%
CCCNC(=O)c1cc2c(s1)CCN2c1ncccn1	4.98%
O=C(NC[C@]12COC[C@H]1CN(Cc1nccs1)C2)N1CCCC1	-20.5%
Cn1ccc(C(=O)NCc2ccc(N3CCOCC3)nc2)cc1=O	-29.9%
Fc1cccc(CN2CCOC3(COCCN(CC4CC4)C3)C2)c1 (stereo unspecified)	81%
CN1CCN(CCNC(=O)C(OC2CCCC2)c2ccccc2)CC1 (stereo unspecified)	35.2%
CC(C)CNC(=O)C1CC(=O)N(c2n[nH]c3ccccc23)C1 (stereo unspecified)	-11.7%
Cc1ccsc1CNC(=O)c1ccc(N2CCOC2=O)cc1	56.8%
COc1ccccc1-n1c(O)cc(C)c(C#N)c1=O	39.1%
O=C1Nc2ccccc2CNC12CCN(CC1CC1)CC2	20.1%
CC(=O)N1CC[C@@]2(O)CCCC[C@H]2[C@@H]1c1ccccc1	45%
CN(C)c1cc(CNC(=O)c2cn(-c3ccc(F)cc3)nn2)ccn1	70.6%
COc1cccc(N2CCN(Cc3cc(C)cc(F)c3)CC2=O)c1	11.3%
COC(=O)N1CCN(c2ncnc3nc(C)cc(C)c23)CC1	20%
Cc1cccc(C)c1Nc1noc2c1CN(C(=O)c1c[nH]nc1C)CC2	18.34%

— ChEMBL document CHEMBL4513216, “Probing the Open Global Health Chemical Diversity Library for Multistage-Active Starting Points for Next-Generation Antimalarials” (ACS Infect Dis, 2020)
